# Bioassay records as filed in PubChem.
# A selection: hits, their analogues and other compounds. The true share with any hit is near 13%.
# HCMV inh: human cytomegalovirus inhibition | HFF cells, HCMV-luciferase reporter, 72 h; stronger effect = lower value | activity change, negative = inhibition, % at 57.5 µM | 410,000 compounds, 4.5% hits; in the data active means activity change below about -60%; inconclusive means no clear call, values can overlap the other calls; inactive means above about -39%
#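 Luciferase read-out from HCMV-luciferase-infected HFFs (MOI 1 PFU/cell) 72 h post infection at 37C; compounds added after 16 h cell attachment; activity normalized between buffer-only basal and Salinomycin (10uM) inhibitor controls.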
# Pf growth 96h: P. falciparum growth inhibition at 96 hour, primary screen for plastid delayed-death inhibitors. P. falciparum luciferase reporter growth, 96 h. Potency, µM (titrated, usually from 28.7 µM), usual class: inhibitors. 320,000 compounds, 6.9% hits
#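 Plates of compound plus infected erythrocytes (2% hematocrit, 0.05% parasitemia final) incubate 96 hours, 37 C, 5% CO2. Detection reagent added; reduced luminescence from the parasites' luciferase reporter flags inhibition.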
# Pf growth 48h: P. falciparum growth inhibition at 48 hours (one generation) | 310,000 compounds, 5.9% hits | AID 504832 | Potency, µM (highest dose often 28.7 µM), most hits filed as inhibitors | P. falciparum luciferase growth in erythrocytes, 48 h
#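 Luminescence readout; reporter = integrated firefly luciferase in P. falciparum. RBC culture at 2% hematocrit, 0.1% parasitemia final, 37 C/5% CO2; decreased signal taken as growth inhibition.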
# HCV inhibitor: inhibitors of hepatitis C virus infection. Huh7.5.1 HCVcc-Cre infection, luciferase reporter, 44 h. Potency, µM (doses to about 41.8 µM), hits mostly inhibitors. 340,000 compounds, 3.4% hits. AID 651820
#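 1,000 cells/well; 4 h culture; + compound; + HCVcc-Cre (~0.5 moi); 44 h; luciferase substrate, RT 15 min; read 15 sec.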
# Numbers stand for hits; i = inactive; ? = inconclusive; nt = no result shown; ! = not confirmed by another sample; [ ] = another dose, or the depositor's remark. Unless noted, the call rests on the fitted dose curve; in most records, active means well fitted inhibition curve with a large enough effect; inconclusive means small, poorly fitted or top-dose-only effect, or another doubt; inactive means no such curve, though single readings can be large or run the other way.
SMILES,HCMV inh,Pf growth 96h,Pf growth 48h,HCV inhibitor
Cc1cc(N2CCCC2)nc(-c2ccccc2O)n1,-101.9,i,i,3.16µM
CCCCCCc1cc2cc(S(=O)(=O)c3ccc(F)c(Cl)c3)c(=O)oc2cc1O,-102,?,?,?
CCc1ccc(NC(=O)Cc2cn(C)c3ccccc23)cc1,i,nt,nt,i
O=C(/C(=C/c1ccc(Cl)cc1)c1nc2ccccc2[nH]1)c1cccs1,nt,nt,1.7µM,11µM
CN(C)S(=O)(=O)c1cccc(NC(=O)COc2ccccc2C(=O)Nc2ccccc2)c1,i,nt,nt,nt
COc1ccc(CC(=O)N(Cc2ccccc2)c2ccccc2)cc1S(=O)(=O)N1CCOCC1,i,?,?,?
COC(=O)[C@@H](Cc1ccccc1)N(Cc1ccccc1)S(=O)(=O)N(Cc1ccccc1)[C@H](Cc1ccccc1)C(=O)OC,-96,nt,nt,i[8.37 µM]
COc1ccc(C)cc1NC(=O)NC1CCCc2ccccc21 (configuration not stated),i,i,12µM,?
CC(C)c1ccc2[nH]c3c(c2c1)CCC/C3=N\NC(=O)c1ccncc1,i,?,?,0.35µM
Cc1cc(C(F)F)n2nc(C(=O)Nc3cccc(Cl)c3C)nc2n1,i,nt,nt,nt
CCOC(=O)C1=C(CN2CCN(CC)CC2)NC(=O)NC1c1ccc(Cl)cc1 (configuration not stated),i,nt,nt,nt
COc1cccc2c1Oc1ncccc1N(c1ccc(C(=O)NCc3ccccc3Cl)s1)C2,i,nt,nt,nt
CC(=NNC(=S)Nc1cccc(Cl)c1)c1ccccn1,-97,nt,nt,?
Cc1cccc(NC(=O)COc2ccccc2C(=O)NC(C)c2ccccc2)c1 (configuration not stated),nt,9.3µM,i,10µM
Cc1ccc2cccc(NC(=O)COc3ccccc3Cl)c2n1,i,nt,nt,nt
COc1ccccc1N1CCN(C(=O)c2cc3c(s2)CCC3)CC1,i,13.1µM,nt,i
COc1ccc(CNC(=O)C(=O)NCC(c2ccco2)N2CCOCC2)cc1 (configuration not stated),i,7.4µM,i,i
CC(C)C[C@@H]1COc2cccc(NC3CC3)c2S(=O)(=O)N1,i,nt,nt,nt
CCC(=O)N1CCc2cc(Br)cc(S(=O)(=O)CCC(=O)NCc3ccccc3)c21,i,nt,nt,nt
CCCC1CCC(C(=O)n2nc(N)c3cc4ccc(OC)cc4nc32)CC1 (configuration not stated),i,?,i,i[8.37 µM]
N#CCC(=O)Nc1nc(-c2ccc3c(c2)OCCO3)cs1,i,10µM,i,i
CN(CC(=O)Nc1cc(S(=O)(=O)N2CCCCCC2)ccc1Cl)Cc1ccc2c(c1)OCO2,i,?,12µM,?
Cc1cc2oc(C(=O)N(Cc3ccccc3F)C3CCS(=O)(=O)C3)c(C)c2cc1Cl (configuration not stated),i,nt,nt,nt
O=C(Nc1ccccc1)N(Cc1ccc(Cl)cc1)CC(O)C(F)(F)F (configuration not stated),i,i,15µM,i
O=C(Nc1cccc(Br)c1)N1CCN2CCCCC2C1 (configuration not stated),i,nt,nt,nt
SMILES,HCMV inh,Pf growth 96h,Pf growth 48h,HCV inhibitor
COc1ccc(C(CC(=O)Nc2ccc(C)cn2)N2Cc3ccccc3C2=O)cc1OC (configuration not stated),i,nt,nt,nt
CCCC(=O)Nc1cccc(-c2nc3ccccc3o2)c1,i,nt,i,?
O=C(N1CCN(c2ccccn2)CC1)N1c2ccccc2Sc2ccccc21,-66.5,nt,?,?
O=C1c2ccccc2NC2(CCCC2)N1O,i,i,nt,i
COC1C(CO)OC(n2c3c(Cl)cccc3c3c4c(c5c6cccc(Cl)c6[nH]c5c32)C(=O)NC4=O)C(O)C1O (configuration not stated),-98,nt,nt,?
COc1ccc(-c2nc(CSCC(=O)NCc3ccccc3Cl)c(C)o2)cc1OC,i,nt,nt,nt
COc1ccc(S(=O)(=O)N2CCCCCC2)cc1NC(=O)CN(C)Cc1ccc2c(c1)OCO2,?,?,12µM,11µM
N#Cc1cc(-c2ccccc2)nc(NN)n1,?,10µM,?,i
O=c1[nH]c2cc3c(cc2cc1C(c1nnnn1C1CCCCC1)N1CCSCC1)OCCO3 (configuration not stated),-107,i,13µM,i
CCc1nn(CC(=O)NCCc2ccc(Cl)cc2)c(=O)c2cc3c(OC)cccc3n12,i,nt,nt,nt
Fc1ccc(-c2noc3nc(Oc4ccccc4F)ccc23)cc1,i,nt,nt,nt
CCc1c(-c2ccccc2OC)ncn1Cc1cccc(-c2ccccc2)c1,-98,nt,nt,nt
Cn1ncc2c(NCc3ccc(F)cc3)ncnc21,i,nt,nt,nt
CCOC(=O)C1=C(CN2CCN(C(=O)c3ccco3)CC2)NC(=O)NC1c1ccc(F)cc1 (configuration not stated),i,i,10µM,?
Cc1ccc(NC(=O)CSc2nnc([C@@H](N)Cc3c[nH]c4ccccc34)o2)c(C)c1,i,9.28µM,?,i
COC(=O)c1scc(-c2ccc(C)cc2)c1S(=O)(=O)N1CCN(c2cccc(OC)c2)CC1,i,nt,nt,nt
CCC(C)NC(=O)CN(c1ccc(OC)cc1)S(=O)(=O)c1ccc(NC(C)=O)cc1 (configuration not stated),i,6.6µM,?,i
CCCCCCCCCCCC(=O)OCC(O)CO (configuration not stated),i,i,i,nt
COc1ccc(CNC(=O)c2cn(Cc3ccc(OC(C)=O)cc3)c(=O)s2)cc1,i,nt,nt,nt
O=C(Nc1ccc(SC(F)F)cc1)c1ccc2nccnc2c1,-78,?,i,3.5µM
Cc1ccc(Cc2c(-c3ccco3)nc3c4ccccc4ccn23)cc1,i,nt,nt,nt
CCCCOc1cccc(OCCCC)c1C(=O)Nc1cc(C)on1,?,i,2.1µM,?
N#Cc1ccccc1NC(=O)CSc1nc(-c2ccccc2)cc(C(F)(F)F)c1C#N,i,nt,nt,nt
CC(C)(C)CNCc1ccccc1NC(=O)OC(C)(C)C,i,nt,nt,nt
Cc1cccc(-n2nc(C)cc2N)c1,i,i,i,i
SMILES,HCMV inh,Pf growth 96h,Pf growth 48h,HCV inhibitor
CN(C)CCCNC(=O)CCC1CCCCC1,-107.4,nt,i,i
COc1cc(OC)c2ccc(=O)oc2c1C(CCN1CCCC(C)C1)c1ccc2c(c1)OCO2 (configuration not stated),i,10µM,9.3µM,i
Cc1onc(-c2ccccc2)c1C(=O)OCC(=O)N(CC(C)C)c1c(N)n(Cc2ccccc2)c(=O)[nH]c1=O,i,?,13µM,?
Cc1ccc(C(=O)/C=C\NCc2ccccc2)cc1,i,i,i,i
COc1cc(/C=C/c2nc(C#N)c(N3CCCCCC3)o2)cc(OC)c1OC,i,nt,nt,nt
Cc1ccn2c(=O)c(C(=O)NC(C)c3ccccc3)c(O)nc2c1 (configuration not stated),-70,nt,nt,nt
CC(C)NC(=S)N(C)C1(c2ccccc2Cl)CCCCC1=O (configuration not stated),?,i,i,i
CC(C)c1ccc(S(=O)(=O)N2CCN(C(=O)n3ccnc3)CC2)cc1,?,5.2µM,?,i
Nc1c(C(=O)Nc2ccccc2)c2nc3ccccc3nc2n1CCCN1CCOCC1,i,?,?,22µM
O=C1NC(=S)N/C1=C/c1cc2c(cc1[N+](=O)[O-])OCO2,-80,i,i,i
Cc1cccc(C)c1NC(=O)Cn1c(=O)n(Cc2ccccc2)c(=O)c2c(C)c(C(=O)N(C)C)sc21,i,nt,nt,nt
COc1ccc(NC(=O)CCS(=O)(=O)c2cc3c4c(c2)CCN4C(=O)CC3)c(OC)c1,i,nt,nt,nt
CC(C)=CCc1c(O)ccc(C(=O)Cc2ccccc2)c1O,?,?,?,i
COc1ccc(OC)c(-n2c(=S)[nH]c3cc(C(=O)N4CCN(c5ccccc5)CC4)ccc3c2=O)c1,i,?,?,i
CC(C(=O)O)N1C(=O)c2ccccc2C1=O (configuration not stated),-99,i,nt,i
CCCC(NC(=O)CCl)c1ccccc1 (configuration not stated),-72,?,9.3µM,?
